# TRb SRC2 PPI: disrupts binding of human TR beta to SRC2. P10828. TRbeta-SRC2 peptide binding, fluorescence polarization; receptor liganded with 1 µM T3. Potency, µM (doses to about 106 µM), inactives show top-dose activity change, negative = inhibition, hits mostly inhibitors. 280,000 tested, 0.065% active. AID 1469;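 further: plate controls were bound peptide for no effect and peptide without receptor for full effect; nearly all actives have a fitted effect of over 50% in size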
# Target sequence (P10828 whole entry, looked up): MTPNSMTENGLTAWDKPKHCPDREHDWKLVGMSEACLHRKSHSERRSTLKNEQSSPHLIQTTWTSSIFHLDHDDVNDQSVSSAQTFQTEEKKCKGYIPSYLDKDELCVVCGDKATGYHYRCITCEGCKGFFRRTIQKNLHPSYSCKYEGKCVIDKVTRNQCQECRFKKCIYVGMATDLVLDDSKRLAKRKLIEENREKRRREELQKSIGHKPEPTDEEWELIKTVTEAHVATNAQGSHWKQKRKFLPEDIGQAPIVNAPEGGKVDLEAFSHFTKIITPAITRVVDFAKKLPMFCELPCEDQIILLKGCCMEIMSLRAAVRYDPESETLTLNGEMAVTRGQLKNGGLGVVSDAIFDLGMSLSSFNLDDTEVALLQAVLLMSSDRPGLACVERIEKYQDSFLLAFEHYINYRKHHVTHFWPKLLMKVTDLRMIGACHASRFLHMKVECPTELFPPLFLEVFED
#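 Fluorescence polarization of 20 nM Texas Red SRC2 peptide with 0.6 uM human TRb ligand-binding domain, in Tris buffer with 1uM T3 and 5% DMSO. Incubated 5 hr ambient; normalized to unbound and bound controls.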
# Tau fluor cs: counter-screen for tau fibril formation inhibitors; 280,000 tested, 0.93% active; AID 1463; Potency, µM (series often up to 57.7 µM), for the others: top-dose activity change, negative = decrease; tau K18 P301L Alexa594 fluorescence, heparin fibrillization; further: nearly all actives have a fitted effect of over 55% in size
#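 Human K18 P301L tau (15 uM unlabeled plus 0.24 uM Alexa 594-labeled, final) in 100 mM sodium acetate pH 7 was mixed with compound and 20 uM heparin and incubated 6 hr at 37 C.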
# Tau FP inhib: tau fibrillization inhibition (FP) | P10636 | K18 P301L tau heparin fibrillization, Alexa594 FP, 6 h | Potency, µM (top dose mostly 57.7 µM), without a hit: at the highest dose activity, negative = inhibition, hits mostly inhibitors | 280,000 tested, 0.39% active; further: nearly all actives have a fitted effect of over 55% in size
# Target sequence (P10636 561-689 P618L limits assumed): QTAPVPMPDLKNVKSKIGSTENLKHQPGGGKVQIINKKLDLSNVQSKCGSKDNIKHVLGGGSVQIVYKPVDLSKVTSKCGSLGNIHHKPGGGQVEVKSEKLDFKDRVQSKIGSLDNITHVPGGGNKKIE
#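 Read-out: fluorescence polarization of Alexa 594-labeled tau (0.24 uM), 555 nm excitation, 632 nm emission. Mixtures held 15 uM unlabeled K18 P301L, compound and 20 uM heparin, pH 7 acetate buffer, incubated 6 hr at 37 C.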
# TR SRC2 fluor cs: alters Texas Red total fluorescence, flagging assay interference; 280,000 tested, 0.29% active; AID 1479; Potency, µM (doses to about 106 µM), for the others: at the highest dose fluorescence change, negative = quenching; TRb/SRC2 Texas Red total fluorescence interference; active means well fitted curve in either direction with a large enough effect; inconclusive means small, poorly fitted or top-dose-only effect
#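 Human TRb ligand-binding domain at 0.6 uM with 20 nM Texas Red SRC2 peptide in Tris buffer containing 1 uM T3 and 5% DMSO, incubated with compound 5 h at ambient temperature. Total fluorescence (555/632 nm) calculated as parallel + 2 × perpendicular.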
# Tau ThT inhib: blocks human tau fibril formation measured by thioflavin T; P10636; recombinant tau K18 P301L (four-repeat tau fragment), heparin-induced fibrillization, ThT fluorescence; Potency, µM (series often up to 57.4 µM), for inactives: top-dose activity, negative = inhibition, hits mostly inhibitors; 270,000 tested, 2.1% active; AID 1460; further: nearly all actives have a fitted effect of over 55% in size
#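 Heparin-induced (20 uM) aggregation of recombinant human K18 P301L tau, 15 uM unlabeled with 0.24 uM labeled, pH 7 acetate buffer, 6 hr at 37 C with compound. Fibrils quantified by 30 uM ThT fluorescence after 1 hr ambient incubation.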
# GoLoco inh red: RGS12 GoLoco-Gai1 interaction inhibition. AID 880. P63096. 230,000 tested, 0.44% active. Gai1:RGS12 GoLoco peptide FP, rhodamine, 10 min. Potency, µM (top dose mostly 61.6 µM), without a hit: top-dose activity, negative = inhibition, actives largely listed as inhibitors; active means well fitted inhibition curve with a large enough effect, not every such curve was filed as active; inactive means no such curve, though single readings can be large or run the other way; further: nearly all actives have a fitted effect of over 30% in size
# * = called active by the depositor; ? = inconclusive; nt = no result shown; ! = repeats disagree; [ ] = remark or other dose. Hits are enriched below; roughly 3.2% of the tested compounds scored in any of these assays. Unless noted, the call rests on the fitted dose curve; in most records, active means well fitted curve in the direction sought with a large enough effect; inconclusive means small, poorly fitted or top-dose-only effect, or another doubt; inactive means no such curve, though single readings can be large; an effect the other way counts as inactive or inconclusive. Unless noted, on the % scale 0 is the no-effect control and ±100 the full control effect; potency means the concentration at half of the fitted maximal effect.
SMILES,TRb SRC2 PPI,Tau fluor cs,Tau FP inhib,TR SRC2 fluor cs,Tau ThT inhib,GoLoco inh red
CCOc1ccc(C(=O)/C=C/c2cn(CN3CCN(C)CC3)c3ccccc23)cc1,4%,13µM*[quencher],5%,-5%,?,8%
Cc1ccc(N=Cc2cc(Cc3ccccc3Cl)cc([N+](=O)[O-])c2O)c(O)c1,-7%,?,?,?,7.9µM*,227%
O=C(N/N=C1/C[C@@H](O)[C@@H](O)[C@@H]2[C@@H]3C(=O)N(c4cccc(Oc5ccccc5)c4)C(=O)[C@H]3CC[C@H]12)OCc1ccccc1,2%[11.2 µM],-26%[11.6 µM],?,-2%[11.2 µM],-17%[11.5 µM],nt
COC(=O)c1c(-c2cccs2)csc1NC(=O)COc1ccccc1,5%,?,?,6%,20µM*,nt
C=CCC1C=CC(Oc2ccc(OC)cc2)C(CO)O1 (stereo unspecified),6%[11.2 µM],-12%[11.6 µM],-2%[11.6 µM],-15%[11.2 µM],-14%[11.5 µM],nt
CCOC(=O)c1c(C)[nH]c(-c2csc(N)n2)c1C,5%,?,?,4%,25µM*,161%
COc1cccc(-c2nc(NCC3CCCO3)c3ccccc3n2)c1O (stereo unspecified),4%,20µM*[quencher],19%,-8%,?,6%
CCCC1=[N+](CC)CCn2c(C)ccc21,8%,-6%,6%,-1%,-9%,13µM*
O=C(NC(Cc1c[nH]c2ccccc12)C(=O)O)c1cccs1 (stereo unspecified),-2%,-3%,-4%,0%,-3%,-4%
CN(C)c1ccc(NC(=O)c2sc(SCC(=O)Nc3ccc(Br)cc3)nc2N)cc1,6%,-15%,13%,0%,?,-6%
O=C1/C(=C/c2ccco2)SC(=S)N1C1CCS(=O)(=O)C1 (stereo unspecified),4%,?,?,2%,28µM*,37%
O=c1c(O)c(-c2ccc(O)cc2)oc2ccc(O)cc12,6%,-22%,-12%,-8%,?,6%
CCCCC/C=C\C/C=C\CCCCCCCCCC(=O)NC(C)C(=O)O (stereo unspecified),4%,-7%,0%,-2%,-8%,2%
C[C@@H](c1ccccc1)N1C(=O)[C@H]2[C@@H]3[C@H](O)[C@H](O)CC(=O)[C@H]3CC[C@H]2C1=O,-2%[11.2 µM],-3%[11.6 µM],3%[11.6 µM],-2%[11.2 µM],-6%[11.5 µM],nt
CC1CC2(CCCCC2)Nc2ccc3ccccc3c21 (stereo unspecified),0%,-25%,5%,-3%,?,22%
c1ccc2cc3c(ccc4ccccc43)cc2c1,0%[201 µM],nt,nt,-4%[201 µM],nt,nt
O=C1C2C(C(=O)N1/N=C/c1cc(Br)cc([N+](=O)[O-])c1O)C1C=CC2C12CC2 (stereo unspecified),8%,-18%,-1%,-1%,7.9µM*,4%
CC(=O)Nc1ccc(N=Nc2cc(C)ccc2O)cc1,28%[201 µM],nt,nt,?,nt,nt
CCCNC(=O)[C@H]1O[C@@H]1C(=O)N[C@H](C(=O)N1CCC[C@H]1C(=O)OC)[C@@H](C)CC,11%,-2%,-5%,-1%,-2%,6%
O=C1CC(=O)N(Cc2cccs2)C(=O)N1,-25%,-17%,?,4%,20µM*,5%
COCCn1c(=O)c(-c2cn(C)c3ccccc23)nc2cnc(Oc3cccc(Cl)c3)nc21,nt,nt,nt,nt,nt,2%
C=C(C(C)=O)C(O)c1ccc(C(F)(F)F)cc1 (stereo unspecified),-1%,-4%,2%,-4%,-3%,6%
O=c1cc(-c2ccc(O)c(O)c2)oc2ccccc12,8%,?,?,-23%,18µM*,0%
N[C@H](C(=O)O)[C@H](O)C(=O)O,1%,-1%,-1%,-18%,-4%,-11%
COc1ccc(C2C=C3CN(C(=O)OC(C)(C)C)S(=O)(=O)C3CC2OC(=O)c2cccc(C)c2)cc1 (stereo unspecified),1%,nt,nt,0%,nt,nt
SMILES,TRb SRC2 PPI,Tau fluor cs,Tau FP inhib,TR SRC2 fluor cs,Tau ThT inhib,GoLoco inh red
O=C1NN(c2ccccc2)C(=O)/C1=C\c1cccc(OC(=O)c2cccs2)c1,-1%,-25%,?,-7%,16µM*,-22%
CNC(=O)[C@H]1O[C@@H](n2cnc3c(N)ncnc32)[C@H](O)[C@H]1O,-5%,3%,9%,?,0%,2%
Cn1c(O)c(C2=c3ccccc3=NC2=O)sc1=Nc1ccc(Cl)cc1,0%,?,15%,-5%,10µM*,2%
CCCOC(=O)c1ccc(NC(=O)/C=C/c2cccs2)cc1,-3%,14µM*[quencher],?,-1%,4%,2%
Cc1cc(C(C)(C)C)c(OCCCN2CCOCC2)c(C(C)(C)C)c1,nt,nt,nt,nt,nt,3%[14.2 µM]
Cc1cccc(NC(=S)N/N=C/c2c[nH]c3ccccc23)c1,-2%,8.9µM*[quencher],?,-5%,16µM*,7%
N#Cc1cc(Oc2cccc3cccnc23)c(-n2nnc3ccccc32)cc1C#N,6%,16µM*[quencher],-4%,-3%,-11%,nt
Cc1[nH]c2ccccc2c1/C=C/C(=O)c1ccccc1,4%,18µM*[quencher],4%,-4%,?,32%
Nc1c(Br)cc(Br)cc1CNC1CCC(O)CC1 (stereo unspecified),8%,-1%,4%,-1%,0%,20µM*!
CCOC(=O)C1CCCN(c2ccc(NC(=O)c3snc4c(=O)[nH]c(C)nc34)cc2)C1 (stereo unspecified),-3%,?,5%,-8%,?,15%
O=C(/C=C/c1ccc2c(c1)OCO2)c1ccccn1,1%,-29%,-9%,2%,14µM*,10%
Cc1ccc(C(=O)CSC2=C(C#N)C(c3ccco3)C3=C(CC(C)(C)CC3=O)N2)cc1 (stereo unspecified),8%,-23%,8%,-2%,?,5%
O=C(NC(=S)Nc1ccccc1)c1csnn1,-6%,-12%,?,-7%,10µM*,13%
CC(=O)Nc1ccc(Nc2nc(C)c([N+](=O)[O-])c(Nc3ccccc3)n2)cc1,-2%[53 µM],?,18%,-4%[53 µM],8.9µM*,4%
COC(=O)c1ccc(NS(=O)(=O)c2ccc3[nH]c4c(c3c2)CCCCC4)cc1,-7%,4µM*[quencher],?,?,-1%,nt
O=C1/C(=C/c2cccnc2)SC(=S)N1CC1CCCO1 (stereo unspecified),2%,-8%,-4%,-2%,-17%,13%
CCn1c(SCC(=O)N/N=C/c2ccc(OC)c(OC)c2)nc2ccccc21,4%,-10%,-6%,1%,-23%,-8%
O=C(O)/C=C/c1cn(-c2ccccc2)nc1-c1ccc(-c2ccc([N+](=O)[O-])cc2)o1,-4%,?,-1%,-8%,1.1µM*,1%

# High-throughput results: PubChem, National Center for Advancing Translational Sciences (NCATS)
